# Tau fibril FP: inhibitors of human tau fibril formation. K18 P301L tau heparin fibrillization, Alexa594 FP, 6 h. Potency, µM (series often up to 57.7 µM), hits mostly inhibitors. hit rate 0.39% among 280,000. AID 1468; note: nearly all actives have a fitted effect of over 55% in size
# Target sequence (P10636 561-689 P618L limits assumed): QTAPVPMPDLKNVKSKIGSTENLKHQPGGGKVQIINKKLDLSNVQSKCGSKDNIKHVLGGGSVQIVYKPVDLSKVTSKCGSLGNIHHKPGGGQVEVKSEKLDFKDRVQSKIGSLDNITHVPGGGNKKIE
#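 Recombinant K18 P301L […], labeled with Alexa 594 at 0.24 uM over 15 uM unlabeled; heparin inducer 20 uM final; 37 C, 6 hr; FP endpoint.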
# TRb-SRC2 inh: disrupts binding of human TR beta to SRC2 | P10828 | TRbeta-SRC2 peptide binding, fluorescence polarization; receptor liganded with 1 µM T3 | Potency, µM (doses to about 106 µM), hits mostly inhibitors | hit rate 0.065% among 280,000; note: nearly all actives have a fitted effect of over 50% in size
# Target sequence (P10828 whole entry, looked up): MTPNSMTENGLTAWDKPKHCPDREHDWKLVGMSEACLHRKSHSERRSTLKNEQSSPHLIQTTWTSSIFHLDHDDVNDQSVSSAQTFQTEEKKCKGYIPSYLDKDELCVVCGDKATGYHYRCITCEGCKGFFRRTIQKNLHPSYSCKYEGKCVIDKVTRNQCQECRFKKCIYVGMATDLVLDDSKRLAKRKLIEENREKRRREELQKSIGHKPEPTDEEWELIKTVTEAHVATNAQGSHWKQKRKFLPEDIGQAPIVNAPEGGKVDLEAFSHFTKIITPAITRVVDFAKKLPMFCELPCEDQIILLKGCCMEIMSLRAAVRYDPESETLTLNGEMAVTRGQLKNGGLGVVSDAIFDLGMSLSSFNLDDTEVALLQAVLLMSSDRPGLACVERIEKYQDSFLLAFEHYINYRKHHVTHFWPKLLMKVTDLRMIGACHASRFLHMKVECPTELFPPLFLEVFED
#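 Human TRb ligand-binding domain (0.6 uM) is mixed with 20 nM Texas Red SRC2 peptide and 1 uM T3; after compound addition and 5 hr at ambient temperature, polarization is measured and normalized to unbound and bound controls.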
# Tau ThT inhib: inhibitors of human tau fibril formation, thioflavin T binding | AID 1460 | Potency, µM (doses to about 57.4 µM), most hits filed as inhibitors | hit rate 2.1% among 270,000 | recombinant tau K18 P301L, heparin-induced fibrillization, ThT fluorescence | P10636; note: nearly all actives have a fitted effect of over 55% in size
#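 Heparin-induced fibrillization of the P301L-mutant K18 repeat-domain fragment of human tau was followed by ThT binding in quantitative high-throughput format.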
# Tau fluor counter: counter-screen for tau fibril formation inhibitors. tau K18 P301L (four-repeat tau fragment) Alexa594 fluorescence, heparin fibrillization. AID 1463. hit rate 0.93% among 280,000. Potency, µM (top dose mostly 57.7 µM); note: nearly all actives have a fitted effect of over 55% in size
#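 Human K18 P301L tau (15 uM unlabeled plus 0.24 uM Alexa 594-labeled, final) in 100 mM sodium acetate pH 7 was mixed with compound and 20 uM heparin and incubated 6 hr at 37 C.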
# TexasRed fluor: Texas Red fluorescence interference in TRb-SRC2 counter-screen; TRb/SRC2 Texas Red total fluorescence interference; Potency, µM (titrated, usually from 106 µM); hit rate 0.29% among 280,000; AID 1479; active = well fitted curve in either direction with a large enough effect; inconclusive = small, poorly fitted or top-dose-only effect
#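 Flags fluorescent or light-absorbing compounds by total fluorescence, S + 2P, at 555 nm excitation and 632 nm emission. Mixture: 20 nM Texas Red SRC2 peptide, 0.6 uM human TRb LBD, 1 uM T3, 5% DMSO; compound exposure 5 h at ambient temperature.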
# A number is an active result; i = inactive; ? = inconclusive; nt = no result shown; [ ] = remark or other dose. This is a sample that favours compounds with a hit; in the whole collection about 3.1% have one here. Unless noted, calls come from the whole dose curve; as a rule, active = well fitted curve in the direction sought with a large enough effect; inconclusive = small, poorly fitted or top-dose-only effect, or another doubt; inactive = no such curve, though single readings can be large; an effect the other way counts as inactive or inconclusive.
SMILES,Tau fibril FP,TRb-SRC2 inh,Tau ThT inhib,Tau fluor counter,TexasRed fluor
O=C(Nc1ccc(-c2csc(Nc3cccc(C(F)(F)F)c3)n2)cc1)c1ccccc1,i,i,?,10µM[quencher],i
Cc1cccc(N2CCN(CCCNC(=O)Cn3ncc4c([nH]c5ccccc54)c3=O)CC2C)c1 (stereo not given),i,i,i,i,i
COc1ccc(N=C2NC(=O)/C(=C/c3ccc(O)c(OC)c3)S2)cc1,i,i,3.5µM,?,i
COc1ccc(-n2c(C)c(C(C)=O)c(C(C)=O)c2C)cc1OC,i,i,i,i,i
CC[n+]1ccc(/C=C/c2ccc(N(C)C)cc2)c2ccccc21,?,?,1.41µM,0.708µM[fluorescent],31.6µM[fluorescent]
Nc1ccc(-c2nc3ccccc3[nH]2)cc1,i,i,?,i,i
NCCCCCCCCCCNCCCN,nt,i,nt,nt,i
CCOc1ccccc1NC(=O)c1sc2nc(C)cc(C)c2c1N,i,i,i,i,i
COc1ccc(-c2ccc(C3C4C=CCC(C)C4C(=O)N3Cc3ccccc3)c(F)c2)cc1OC (stereo not given),nt,i,nt,nt,i
CC1=NN(c2ccccc2)C(=O)/C1=C/c1cc2cc(C)ccc2nc1N1CCCCC1,i,?,?,?,i
CC(=O)NNc1nc(-c2ccccc2)cs1,?,i,18µM,?,i
Cc1ccc(C(=O)COC(=O)C(Cc2c[nH]c3ccccc23)NC(=O)c2ccc(C(C)(C)C)cc2)cc1 (stereo not given),i,i,?,?,?
Nc1ncnc2oc(-c3ccco3)c(-c3ccco3)c12,?,i,20µM,?,?
CC1=NN(c2ccccc2)C(=O)/C1=C\C=C1\N(C)c2ccccc2C1(C)C,i,i,1.58µM,?,i
COc1ccc(-n2c(N)c(C(=O)NCC3CCCO3)c3nc4ccccc4nc32)c(OC)c1 (stereo not given),i,?,28.2µM,?,i
Cc1[nH]c2ccccc2c1CCNC(=O)c1ccc2c(c1[N+](=O)[O-])C(=O)c1ccccc1C2=O,i,i,?,8.9µM[quencher],i
Nc1c(S(=O)(=O)c2cccs2)c2nc3ccccc3nc2n1/N=C/c1cccc(O)c1,7.9µM,i,i,3.2µM[quencher],i
CCOc1ccc(NS(=O)(=O)c2ccc3[nH]cc(C(=O)NCc4ccco4)c(=O)c3c2)cc1,15.8µM,i,i,?,i
CC1CCC(C(C)C)C(P(=O)(c2ccccc2)c2ccccc2)C1 (stereo not given),nt,i,nt,nt,i
COc1cccc(C2C3=C(N=c4s/c(=C\c5cccc(O)c5)c(=O)n42)c2ccccc2CC3)c1OC (stereo not given),22µM,i,?,?,i
Clc1ccc2c(c1)-n1cc(-c3ccccc3)nc1CO2,i,i,?,i,11.2µM[quencher]
CCn1c(CSc2ncn[nH]2)nc2cc(C(=O)O)ccc21,i,?,i,i,?
CC(C)N1C(=O)/C(=C\c2nc3ccccc3c(=O)[nH]2)c2ccccc21,i,i,28µM,?,i
Cc1ccc(-n2ncc3c(NCCCn4ccnc4)ncnc32)cc1,i,i,?,i,i
COc1ccc(C)cc1S(=O)(=O)Nc1cccc(-c2ccc(N3CCCC3)nn2)c1,i,i,i,i,i
SMILES,Tau fibril FP,TRb-SRC2 inh,Tau ThT inhib,Tau fluor counter,TexasRed fluor
COc1ccccc1C(=O)Nc1cccc(C(=O)OCc2cc(=O)n3nc(C)sc3n2)c1,i,i,?,i,i
CCN(CC)c1ccc(NC(=O)c2ccccc2Br)cc1S(=O)(=O)Nc1ccccc1OC,?,i,25µM,i,i
COc1ccccc1NS(=O)(=O)c1cc(NC(=S)Nc2cc(C)cc(C)c2)ccc1Cl,?,i,i,32µM[quencher],?
CCCn1c(NCc2ccccc2C)nc2ccccc21,i,i,i,i,i
COC(=O)/C=C1\OC(c2ccccc2)=CC1=O,i,i,25µM,i,i
CC[n+]1ccccc1/C=C/c1ccc(N(C)C)cc1,i,i,14.1µM,i,i
COc1ccc(Nc2cc(C(=O)NCCc3ccccc3)c3ccccc3n2)cc1OC,i,i,i,?,i
N#Cc1cccc(N=c2ssnc2Cl)c1,?,i,11µM,i,i
COc1ccccc1CNS(=O)(=O)c1ccc2[nH]c3c(c2c1)CCCCC3,?,i,i,16µM[quencher],?
Oc1cc(-c2ccccc2)c2ccccc2c1,?,i,14.1µM,?,i
CCc1ccc2c(O)c3c(cc2c1C(=O)OC)C(=O)c1c(O)ccc(O)c1C3=O,?,i,3.2µM,?,i
CC1CCN(S(=O)(=O)c2ccc3nc(NCc4ccccc4)ccc3c2)CC1,i,i,i,?,i
O=[N+]([O-])c1cccc(N/N=C/c2cccc3ccccc23)c1,i,i,?,8.9µM[quencher],i
CC1(C)C(=O)Nc2ccccc2N1C(=O)CSc1nc(-c2ccccc2)cs1,i,i,i,i,32µM[quencher]
O=C(NNc1ccccc1[N+](=O)[O-])Nc1ccccc1,i,i,?,i,i
CCCCN(CCCNC(=O)c1cc(Nc2ccc(OC)cc2)nc2ccccc12)Cc1ccccc1,i,i,i,4µM[quencher],i
Cc1ccc(NS(=O)(=O)c2ccc3[nH]c4c(c3c2)CCCCC4)cc1,i,i,i,7.9µM[quencher],i
CCCSCCCNC(=O)Cn1c(-c2cccs2)cc2ccccc21,i,i,i,i,i
Cc1ccc(Cn2c(CNC(=O)c3ccccc3Br)nc3cccnc32)cc1,i,i,i,i,0.01µM[quencher]
Cc1ccc(-n2ncc3c(Nc4cccc(C(F)(F)F)c4)ncnc32)cc1C,10µM,?,i,?,i
CCOC(=O)c1c(-c2ccccc2)oc2ccc(OCc3ccccc3Br)cc12,i,i,i,i,i
CCN(CC)c1ccc(NC(=O)c2sc3nc(-c4ccccc4)cn3c2C)cc1,i,i,2.2µM,?,i
Cc1cc(S(=O)(=O)Nc2ccc(C(=O)O)cc2)c(C)c(S(=O)(=O)c2ccc(Cl)cc2)c1,i,i,i,i,i
Cc1cc(Nc2cccc(C(F)(F)F)c2)nc2ccc(NC(=O)c3ccc(N(C)C)cc3)cc12,i,i,3.55µM,3.55µM[quencher],i
CCOCCCNC(=O)c1c(NC(=O)c2cc(=O)c3cc(C)c(C)cc3o2)sc2c1CCC2,i,i,?,i,i
O=C(CNc1ccc2ccccc2c1)N/N=C/c1ccc([N+](=O)[O-])o1,i,i,?,14µM[quencher],i

# Screening data from PubChem BioAssay.
